# Reference: PubChem BioAssay (EPA / NIEHS)
# Inconclusive results are not listed. Activity calls are given as the source filed them. How the source made its calls: active means hit-call score of the fitted dose curve at least 0.9, where 1 is the maximum; inconclusive means response in the unintended direction; inactive means score below 0.9.
# Molecular target: human CYP19A1, CYP19A1 (gene 1588) (UniProt P11511)
# Assay: NVS_ADME_hCYP19A1: NovaScreen (NVS) CYP450-related Enzyme Activity (ADME) Assay for human CYP19A1 (AID 2283098);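 on AC50: potency for inhibitors seen as loss of fluorescent enzyme signal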
# Procedure: NVS_ADME_hCYP19A1 is a biochemical, single-readout assay that uses extracted gene-proteins in a cell-free assay. Measurements were taken 0.5 hour after chemical dosing in a 384-well plate.NVS_ADME_hCYP19A1 is one of one assay component(s) measured or calculated from the NVS_ADME_hCYP19A1 assay. It is designed to make measurements of enzyme activity, a form of enzyme reporter, as detected with fluorescence intensity signals by Fluorescence technology.Data from the assay component NVS_ADME_hCYP19A1 was analyzed into 1 assay endpoint. This assay endpoint, NVS_ADME_hCYP19A1, was analyzed in the positive analysis fitting direction relative to Acetonitrile as the negative control and baseline of activity. Using a type of enzyme reporter, loss-of-signal activity can be used to understand changes in the enzymatic activity as they relate to the gene CYP19A1. Furthermore, this assay endpoint can be referred to as a primary readout, because this assay has produced multiple assay endpoints where this one serves a enzymatic activity function. To generalize the intended target to other relatable targets, this assay endpoint is annotated to the cyp intended target family, where the subfamily is steroidogenesis-related.
# Binding assays used specific radioligands (tritiated, iodinated) with non-radioactive competitive displacement ligands in agonist or antagonist protocols (as indicated) and various reference compounds and inhibitors to titrate specific binding to receptors and transporters. Most enzyme assays (CYPs, kinases, phosphatases, proteases, HDACs) used recombinant protein and specific substrates (fluorescence mostly, some colorimetric and radioactive) and inhibitors, followed by a biochemical separation of substrate and product. All assays for the biochemical HTS were initially run in duplicate at a single concentration (10 uM for CYP450 assays and 25 uM for all others). […] Each assay was run with positive and negative controls, and concurrent controls on every plate. The follow-up (secondary) screen tested active chemical-pairs in concentration series, as well as a few additional assays not tested in the primary screen, some selected negative inactives, and several cases re-run in the concentration series for confirmatory purposes.
# human CYP19A1, CYP19A1 (gene 1588), sequence (P11511 whole entry, looked up): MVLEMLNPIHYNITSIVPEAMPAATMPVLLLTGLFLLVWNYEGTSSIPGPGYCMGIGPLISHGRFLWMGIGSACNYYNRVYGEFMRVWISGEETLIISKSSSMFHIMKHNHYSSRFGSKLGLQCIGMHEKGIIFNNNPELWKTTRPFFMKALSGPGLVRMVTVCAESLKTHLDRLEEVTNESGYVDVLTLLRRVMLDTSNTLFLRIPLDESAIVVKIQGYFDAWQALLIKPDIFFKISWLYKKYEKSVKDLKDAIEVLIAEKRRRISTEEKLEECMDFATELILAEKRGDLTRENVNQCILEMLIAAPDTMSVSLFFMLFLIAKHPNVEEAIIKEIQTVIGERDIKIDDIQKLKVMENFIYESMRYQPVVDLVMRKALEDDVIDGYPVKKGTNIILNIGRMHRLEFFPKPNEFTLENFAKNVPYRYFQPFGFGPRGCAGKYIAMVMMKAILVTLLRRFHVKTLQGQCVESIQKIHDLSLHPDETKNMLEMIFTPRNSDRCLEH
SMILES,outcome,AC50
CN=C=S,inactive,–
CC1(C)C(C=C(Cl)Cl)C1C(=O)OC(C#N)c1cccc(Oc2ccccc2)c1 (configuration not stated),inactive,–
CNC(=O)Oc1cccc2ccccc12,inactive,–
COCC(=O)N(c1c(C)cccc1C)C(C)C(=O)OC (configuration not stated),inactive,–
O=C1C2CC=CCC2C(=O)N1SC(Cl)(Cl)Cl (configuration not stated),inactive,–
CC(C)=CC1C(C(=O)OCc2coc(Cc3ccccc3)c2)C1(C)C (configuration not stated),–,444 nM (active)
CCCCC(C#N)(Cn1cncn1)c1ccc(Cl)cc1 (configuration not stated),–,789 nM (active)
CCN(CC)c1nc(C)cc(OP(=S)(OC)OC)n1,inactive,–
COP(=S)(OC)Oc1ccc([N+](=O)[O-])c(C)c1,inactive,–
CCN(CC)C(=O)C(C)Oc1cccc2ccccc12 (configuration not stated),inactive,–
CC(C)(C)C(=O)C(Oc1ccc(Cl)cc1)n1cncn1 (configuration not stated),–,2380 nM (active)
Cc1c(COC(=O)[C@@H]2[C@H](/C=C(\Cl)C(F)(F)F)C2(C)C)cccc1-c1ccccc1,inactive,–
CCOC(=O)C(C)OC(=O)c1cc(Oc2ccc(C(F)(F)F)cc2Cl)ccc1[N+](=O)[O-] (configuration not stated),inactive,–
OC(c1ccc(Cl)cc1)(c1ccc(Cl)cc1)C(Cl)(Cl)Cl,inactive,–
CC(C)NC(=O)N1CC(=O)N(c2cc(Cl)cc(Cl)c2)C1=O,inactive,–
N#CN=C1SCCN1Cc1ccc(Cl)nc1,–,933 nM (active)
CC(C)Oc1cccc(NC(=O)c2ccccc2C(F)(F)F)c1,inactive,–
